Test systems include SK-MEL-2 melanoma; EKVX NSCLC; SN12C renal; UO-31 renal; TK-10 renal; ACHN renal; CAKI-1 renal; A498 renal; CCRF-CEM leukemia; MOLT-4 leukemia.
Common to all, as to assay: NCI-60 one-dose screen, 48 h (100 = growth as untreated, 0 = no growth, -100 = all killed)
Common to all, as to details: 10 µM unless noted

Growth data for 13 molecules are collected here from PubChem BioAssay (NCI).

Compounds without any hit were thinned out: in the full panel of roughly 83,000, 20% have a hit.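 Assay: single dose, 48 h. Readout: percent growth (0 = no net growth; negative = cell death). Active: <10.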 Values without a mark were called inactive. Active and inactive are the calls of the source.

Take `CCCCNP1(NCCCC)=NP(NCCCC)(NCCCC)=NP(NCCCC)(NCCCC)=NP(NCCCC)(NCCCC)=N1`: the growth is -23.1% (active) with SK-MEL-2 melanoma; -17.2% (active) in the experiment on EKVX NSCLC; 20.1% in the experiment on SN12C renal; 37.6% in the experiment on UO-31 renal; 13.6% in the experiment on TK-10 renal; 33.9% in the experiment on ACHN renal. Moreover, the growth in the experiment with CAKI-1 renal is 64.4%; with A498 renal it was 4.56% (active); in the experiment with CCRF-CEM leukemia, -16.8% (active); in the experiment on MOLT-4 leukemia, -38.5% (active).

Consider `C=C1CC[C@@H]2[C@](C)(COC(C)=O)[C@H](OC(C)=O)CC[C@@]2(C)[C@@H]1CC(NCc1ccc(F)cc1)C1=CCOC1=O` (some centres not stated), for which the growth was 73.2% in the experiment on SK-MEL-2 melanoma; 50% in the experiment on EKVX NSCLC; 46.2% in the experiment with SN12C renal; 31.3% in the experiment on UO-31 renal; 66.6% in the experiment on TK-10 renal; 50.9% in the experiment on ACHN renal. Moreover, the growth is 46% in the experiment on CAKI-1 renal, 51.7% in the experiment on A498 renal, 9.18% (active) in the experiment with CCRF-CEM leukemia and -0.37% (active) with MOLT-4 leukemia.

Take `COc1ccc(-c2cn3c(ccc4ccccc43)n2)cc1`: the growth in the experiment with SK-MEL-2 melanoma is 109%; in the experiment on EKVX NSCLC, 72.1%; in the experiment on SN12C renal it was 89.9%; in the experiment with UO-31 renal it was 56.1%; with TK-10 renal it was 126%; with ACHN renal, 81.3%. Moreover, the growth in the experiment on CAKI-1 renal is 92.7%; in the experiment with A498 renal, 116%; in the experiment on CCRF-CEM leukemia, 99.2%; with MOLT-4 leukemia, 113%.

For the molecule `CC(C)[C@@H]1CC[C@]2(C(=O)NCCCCN=C(N)N)CC[C@]3(C)[C@H](CC[C@@H]4[C@@]5(C)CCC(=O)C(C)(C)[C@@H]5CC[C@]43C)[C@@H]12`, the growth in the experiment on SK-MEL-2 melanoma is 83.3%; in the experiment with EKVX NSCLC, 81.5%; in the experiment with SN12C renal, 60.7%; in the experiment with UO-31 renal, 82.6%; in the experiment on TK-10 renal, 88.7%; with ACHN renal it was 79.6%. In addition, the growth in the experiment with CAKI-1 renal was 96.7%; with A498 renal it was 111%; in the experiment on CCRF-CEM leukemia, 37.6%; in the experiment with MOLT-4 leukemia, 38.6%.

Regarding `Clc1ccc(-c2nnc(COc3ccccc3Cl)o2)cc1`, the growth was 99.1% in the experiment with SK-MEL-2 melanoma; 86.9% with EKVX NSCLC; 97.8% with SN12C renal; 77.5% in the experiment on UO-31 renal; 69.9% with TK-10 renal; 22.7% with ACHN renal. In addition, the growth with CAKI-1 renal was 84.3%; with A498 renal, 98.7%; with CCRF-CEM leukemia it was 92%; with MOLT-4 leukemia it was 90.5%.

In the case of `O=C(NCc1cccc(C(F)(F)F)c1)[C@H](CCC(=O)N1CCN(C2CCCCC2)CC1)N1C(=O)[C@@H](N2C(=O)OC[C@@H]2c2ccccc2)[C@H]1/C(Cl)=C/c1ccccc1`, the growth with SK-MEL-2 melanoma was 34.8%; with EKVX NSCLC it was 53.8%; in the experiment with SN12C renal, 37.1%; in the experiment on UO-31 renal, 27.5%; in the experiment with TK-10 renal it was 40.8%; with ACHN renal, 58.4%. Besides, the growth in the experiment on CAKI-1 renal was 62.4%; in the experiment with A498 renal, 46.9%; in the experiment on MOLT-4 leukemia it was 21.4%.

Turning to `Cc1ccc2c(c1)O/C(=C\c1cccc(OCC(=O)c3ccccc3)c1)C2=O`, the growth in the experiment with SK-MEL-2 melanoma was 70%; with EKVX NSCLC it was 95.5%; with SN12C renal, 107%; in the experiment with UO-31 renal, 78.4%; in the experiment with TK-10 renal it was 133%; in the experiment with ACHN renal it was 103%. The growth with CAKI-1 renal is 85.1%; in the experiment with A498 renal, 106%; in the experiment on CCRF-CEM leukemia, 129%; in the experiment with MOLT-4 leukemia, -34.3% (active).

For the molecule `O=C1c2cccnc2C(=O)c2c1c(C(=O)OCCN1CCCCC1)c1ccccn21`, the growth is -45.4% (active) in the experiment with SK-MEL-2 melanoma; 4.44% (active) in the experiment with EKVX NSCLC; -68.8% (active) in the experiment with SN12C renal; -12.7% (active) in the experiment on UO-31 renal; -14.3% (active) in the experiment on TK-10 renal; -66% (active) with ACHN renal. The growth was 2.16% (active) in the experiment with CAKI-1 renal, 47.3% in the experiment on A498 renal, -8.77% (active) with CCRF-CEM leukemia and -19.1% (active) in the experiment with MOLT-4 leukemia.

As for `CC/C=C\C[C@H](O)C/C=C1/C(=O)C=C[C@@H]1C/C=C\CCCC(=O)NC(C)C`, the growth is 28.8% with SK-MEL-2 melanoma; 28.4% in the experiment on EKVX NSCLC; -11.1% (active) in the experiment on SN12C renal; -61.8% (active) with UO-31 renal; -0.347% (active) in the experiment on TK-10 renal; -82.5% (active) in the experiment with ACHN renal. The growth with CAKI-1 renal was -0.696% (active); in the experiment on A498 renal, 98.5%; in the experiment with CCRF-CEM leukemia, -13% (active); in the experiment with MOLT-4 leukemia it was -17.7% (active).

For the molecule `O=c1c2c3c(sc2n2c(CCl)nnc2n1Cc1ccccc1)CCCC3`, the growth in the experiment with SK-MEL-2 melanoma was -83.1% (active); in the experiment on EKVX NSCLC, -35.4% (active); in the experiment with SN12C renal, -82.8% (active); with UO-31 renal, -83.2% (active); in the experiment on TK-10 renal, -93.6% (active); with ACHN renal, -100% (active). Besides, the figures for the growth in the experiment on CAKI-1 renal, in the experiment on A498 renal and in the experiment on MOLT-4 leukemia were -100% (active), 92.5% and -18.4% (active), respectively.

Turning to `COc1cnc2c(c1)C(=O)c1c-2n(CCCN2CCNCC2)c(=O)c2cc([N+](=O)[O-])ccc12`, the growth in the experiment with SK-MEL-2 melanoma was 77.8%; in the experiment on EKVX NSCLC, -64.6% (active); with SN12C renal, -71.5% (active); in the experiment with UO-31 renal, -79.3% (active); in the experiment with TK-10 renal, 32.4%; in the experiment with ACHN renal it was -88.4% (active). The growth was -94.5% (active) in the experiment on CAKI-1 renal, 16.9% in the experiment with A498 renal, -23% (active) in the experiment on CCRF-CEM leukemia and -4.73% (active) with MOLT-4 leukemia.

In the case of `Cc1cc(=O)oc2cc(Oc3nc(-c4cccs4)cn4c(-c5cccs5)cnc34)ccc12`, the growth is 69% in the experiment with SK-MEL-2 melanoma; 64% in the experiment on EKVX NSCLC; 73.8% with SN12C renal; 60.3% with UO-31 renal; 53.9% with TK-10 renal; 57.3% with ACHN renal. Moreover, the growth in the experiment with CAKI-1 renal was 67.8%; in the experiment on A498 renal, 64.4%; in the experiment on CCRF-CEM leukemia it was 94.6%; in the experiment on MOLT-4 leukemia, 78.7%.

`C=C1CCC2C3(C)COC(c4ccccc4Br)OC3CCC2(C)C1C/C=C1/C(=O)OCC1OC(C)=O` (configuration not stated): the growth in the experiment with SK-MEL-2 melanoma is -37.4% (active); in the experiment with EKVX NSCLC it was -3.86% (active); in the experiment with SN12C renal, -43.7% (active); in the experiment with UO-31 renal, 26%; with TK-10 renal, -48.5% (active); in the experiment with ACHN renal, -80.2% (active). Besides, the growth in the experiment with CAKI-1 renal was -32.4% (active); in the experiment with A498 renal it was 42.8%; in the experiment on MOLT-4 leukemia, -45.5% (active).
